About 79,000 compounds went through this panel and 15% of them were active in at least one assay; those are over-represented in the sample as a whole. Calls of active or inactive are those of the source. No stated cut-off is given here; in the data, active means growth inhibition above about 70%; inactive means the rest.
What was measured:
[1] = NCI Yeast Anticancer Drug Screen. Data for the rad52 strain (AID 147);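 further: 0% = growth of vehicle-treated control cultures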; settings: S. cerevisiae rad52 mutant growth inhibition, hits give high values
Outline: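 Genetically altered yeast (DNA damage repair defect) treated with compound; inhibition calculated relative to vehicle.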

[2] = NCI Yeast Anticancer Drug Screen. Data for the wt1 strain (AID 149);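 further: 0% = growth of vehicle-treated wt1 cultures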; settings: S. cerevisiae wt1 strain (SPY 50644) growth inhibition, hits give high values
Outline: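 Yeast wt1 strain exposed to compounds; growth inhibition measured relative to vehicle-treated controls.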

[3] = NCI Yeast Anticancer Drug Screen. Data for the rad50EPP+ strain (AID 151);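 further: 0% = growth of vehicle-treated control cultures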; settings: S. cerevisiae rad50 mutant strain, hits give high values
Outline: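 Strain rad50EPP+; compound exposure; % growth inhibition vs vehicle.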

[4] = NCI Yeast Anticancer Drug Screen. Data for the mgt1 strain (AID 153); settings: S. cerevisiae mgt1 mutant growth inhibition, hits give high values
Outline: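 Read-out: yeast growth inhibition vs vehicle control. Strain mgt1, drawn from a panel altered in DNA damage repair or cell cycle control.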

[5] = NCI Yeast Anticancer Drug Screen. Data for the rad50 strain (AID 155);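 further: 0% = growth of vehicle-only cultures of the same strain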; settings: S. cerevisiae rad50 strain growth inhibition, hits give high values
Outline: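 Yeast carrying a defined DNA repair defect were exposed to test compounds, and growth was compared with vehicle-treated controls to give percent inhibition.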

[6] = NCI Yeast Anticancer Drug Screen. Data for the mec2-1 strain (AID 157); settings: S. cerevisiae mec2-1 strain, hits give high values
Outline: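 Cells of the genetically defined mec2-1 yeast strain are incubated with test compound. Inhibition of growth is calculated against vehicle-treated controls.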

[7] = NCI Yeast Anticancer Drug Screen. Data for the rad14 strain (AID 159);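 further: 0% = growth of vehicle-treated control cultures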; settings: S. cerevisiae rad14 strain growth inhibition, hits give high values
Outline: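 Yeast cells carrying a defined DNA-repair defect were exposed to compounds, and growth inhibition was calculated relative to vehicle-treated control cultures.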

[8] = NCI Yeast Anticancer Drug Screen. Data for the sgs1 mgt1 strain (AID 161);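 further: 0% = growth of cultures given vehicle only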; settings: S. cerevisiae sgs1 mgt1 strain, hits give high values
Outline: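 Mutant yeast exposed to compound; growth scored against vehicle-only wells.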

[9] = NCI Yeast Anticancer Drug Screen. Data for the CLN2oe strain (AID 163);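 further: 0% = growth of vehicle-only control cultures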; settings: S. cerevisiae CLN2oe strain, hits give high values
Outline: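 Strain altered in cell-cycle control, incubated with compound; growth compared to solvent-treated controls.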

[10] = NCI Yeast Anticancer Drug Screen. Data for the cln2 rad14 strain (AID 165);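 further: 0% = growth equal to vehicle treated cultures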; settings: S. cerevisiae cln2 rad14 strain, hits give high values
Outline: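 The screen exposed genetically defined yeast (cln2 rad14) to test compounds and scored growth inhibition relative to vehicle-treated controls.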

[11] = NCI Yeast Anticancer Drug Screen. Data for the bub3 strain (AID 167); settings: S. cerevisiae bub3 mutant strain, hits give high values
Outline: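 Compounds were applied to a genetically altered yeast strain carrying a cell-cycle control defect. Growth inhibition was scored against vehicle-treated controls.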

[12] = NCI Yeast Anticancer Drug Screen. Data for the wt2 strain (AID 169);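 further: 0% = growth of vehicle-treated yeast cultures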; settings: S. cerevisiae wt2 strain growth inhibition, hits give high values
Outline: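 Steps: yeast strain treated with compound; growth recorded; inhibition calculated relative to cultures given vehicle alone.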

[13] = NCI Yeast Anticancer Drug Screen. Data for the mlh1 strain (AID 171);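 further: 0% = growth of vehicle-treated control cultures of the same strain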; settings: S. cerevisiae mlh1 strain growth inhibition, hits give high values
Outline: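 Yeast screen: mutant strain plus compound, growth scored against vehicle control wells.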

[14] = NCI Yeast Anticancer Drug Screen. Data for the sgs1 strain (AID 173);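 further: 0% = growth of vehicle-only control cultures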; settings: S. cerevisiae sgs1 mutant, hits give high values
Outline: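 Inhibition of yeast growth served as the measure. The mutant strain was treated with each compound, and growth was normalised to cultures receiving vehicle alone.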

[15] = NCI Yeast Anticancer Drug Screen. Data for the mlh1 rad18 strain (AID 175); settings: S. cerevisiae mlh1 rad18 strain growth inhibition, hits give high values
Outline: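 Compound-treated yeast growth, normalised to vehicle controls. Strain bears defined DNA repair mutations.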

[16] = NCI Yeast Anticancer Drug Screen. Data for the rad18 strain (AID 177); settings: S. cerevisiae rad18 mutant growth inhibition, hits give high values
Outline: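 Inhibition values reflect reduced yeast growth compared with vehicle-treated controls, using a strain engineered with a DNA damage repair defect.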

[17] = at 5.0 µM (retest, dose inferred, filed as 0.5)
[18] = at 50.0 µM (retest, dose inferred, filed as 5.0)

Measured: growth inhibition

C[N+]1(CCCl)CC[N+](C)(CCCl)CC1 (stereo not drawn)
active: [1]; at 100.0 µM 95% | [2]; at 100.0 µM 95% | [4]; at 100.0 µM 97% | [5]; [18] 95% | [5]; at 50.0 µM 97.2% | [5]; at 100.0 µM 96% | [6]; at 33.0 µM 81% | [6]; [18] 99% | [6]; at 50.0 µM 96.7% | [6]; at 100.0 µM 98% | [7]; at 100.0 µM 96% | [8]; [18] 98% | [8]; at 50.0 µM 96.1% | [9]; at 100.0 µM 95% | [10]; [18] 96% | [10]; at 50.0 µM 94.3% | [11]; [17] 78% | [11]; [18] 98% | [11]; at 50.0 µM 97% | [11]; at 100.0 µM 97% | [12]; at 100.0 µM 94% | [13]; at 100.0 µM 94% | [14]; at 100.0 µM 96% | [15]; [18] 97% | [15]; at 50.0 µM 97.6% | [16]; at 100.0 µM 97%
inactive: [1]; at 1.2 µM 0% | [1]; at 3.7 µM 3% | [1]; at 11.0 µM 5% | [1]; at 33.0 µM 36% | [2]; at 1.2 µM 0% | [2]; at 3.7 µM -1% | [2]; at 11.0 µM 1% | [2]; at 33.0 µM 14% | [3]; at 1.2 µM 0% | [3]; at 3.7 µM 0% | [3]; at 11.0 µM 2% | [3]; at 33.0 µM 7% | [3]; at 100.0 µM 56% | [4]; at 1.2 µM -2% | [4]; at 3.7 µM 1% | [4]; at 11.0 µM 3% | [4]; at 33.0 µM 29% | [5]; at 1.2 µM 1% | [5]; at 3.7 µM 2% | [5]; [17] 18% | [5]; at 11.0 µM 4% | [5]; at 33.0 µM 48% | [6]; at 1.2 µM -3% | [6]; at 3.7 µM -3% | [6]; [17] 21% | [6]; at 11.0 µM 2% | [7]; at 1.2 µM 1% | [7]; at 3.7 µM 3% | [7]; at 11.0 µM 7% | [7]; at 33.0 µM 56% | [8]; [17] 29% | [9]; at 1.2 µM -3% | [9]; at 3.7 µM -2% | [9]; at 11.0 µM 3% | [9]; at 33.0 µM 32% | [10]; [17] 2% | [11]; at 1.2 µM 1% | [11]; at 3.7 µM 1% | [11]; at 11.0 µM -5% | [11]; at 33.0 µM 29% | [12]; at 1.2 µM 0% | [12]; at 3.7 µM 0% | [12]; at 11.0 µM 1% | [12]; at 33.0 µM 14% | [13]; at 1.2 µM 0% | [13]; at 3.7 µM -1% | [13]; at 11.0 µM 0% | [13]; at 33.0 µM 13% | [14]; at 1.2 µM 0% | [14]; at 3.7 µM -1% | [14]; at 11.0 µM 1% | [14]; at 33.0 µM 34% | [15]; [17] 13% | [16]; at 1.2 µM -2% | [16]; at 3.7 µM -1% | [16]; at 11.0 µM 5% | [16]; at 33.0 µM 61%
